Among the data in the supplement of paper PMC9492666 are relative cell viability values, retold here.

Molecules are shown by their SMILES. Where a name gives a salt, the structure may show the parent alone.

For one assay, the system named is HCC1937. Put plainly: relative cell viability, compound + RSL3, vs DMSO (fraction of DMSO control); higher = less growth inhibition. The settings on record: 72 h.
Another assay concerns MDA-MB-231. The description is as above. As to conditions: 72 h.
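Also: breast cancer cell viability read out with the CCK-8 kit after co-treatment of each compound with the ferroptosis inducer RSL3.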

On to `COC(=O)c1cc(Cl)c(O)c(S(=O)(=O)Nc2cc(-c3ccccc3)c(F)cc2F)c1` + COC(=O)c1ccc([C@H]2c3[nH]c4ccccc4c3C[C@H](C(=O)OC)N2C(=O)CCl)cc1 [RSL3], for which the relative cell viability was determined as 0.45 with HCC1937 and 0.573 in the assay with MDA-MB-231.
The like results for `Cc1nc2ccc(NCc3cccc(C(F)(F)F)c3)cc2n(CCNC(=O)CO)c1=O` + COC(=O)c1ccc([C@H]2c3[nH]c4ccccc4c3C[C@H](C(=O)OC)N2C(=O)CCl)cc1 [RSL3] were, in that order, 0.354 and 0.567.
Taken in the same sequence, the figures for `Cc1nc2ccc(C(=O)N3CCC4(CC3)CC(=O)c3c(cnn3C(C)C)C4)cc2[nH]1` + COC(=O)c1ccc([C@H]2c3[nH]c4ccccc4c3C[C@H](C(=O)OC)N2C(=O)CCl)cc1 [RSL3] were 0.402 and 0.591.
For `O=c1cc(-c2ccc(O)c(-c3c(O)cc(O)c4c(=O)cc(-c5ccc(O)cc5)oc34)c2)oc2cc(O)cc(O)c12` [Amentoflavone] + COC(=O)c1ccc([C@H]2c3[nH]c4ccccc4c3C[C@H](C(=O)OC)N2C(=O)CCl)cc1 [RSL3], the relative cell viability in the assay with HCC1937 came out at 0.318; in the assay on MDA-MB-231, 0.496.
The like results for `c1cc(-c2cnn3cc(-c4ccc(OCCN5CCCCC5)cc4)cnc23)ccn1` [Dorsomorphin] + COC(=O)c1ccc([C@H]2c3[nH]c4ccccc4c3C[C@H](C(=O)OC)N2C(=O)CCl)cc1 [RSL3] were, in that order, 0.123 and 0.31.
The like results for `CCCCCCCCCc1ccc(B(O)O)cc1` [4-Nonylphenylboronic acid] + COC(=O)c1ccc([C@H]2c3[nH]c4ccccc4c3C[C@H](C(=O)OC)N2C(=O)CCl)cc1 [RSL3] were, in that order, 0.546 and 0.732.
As to `CCc1ccc(N(CC(C)C)S(=O)(=O)c2ccc(OCC3CCOCC3)c(CO)c2)cc1` + COC(=O)c1ccc([C@H]2c3[nH]c4ccccc4c3C[C@H](C(=O)OC)N2C(=O)CCl)cc1 [RSL3], the relative cell viability with HCC1937 came out at 0.53; in the assay with MDA-MB-231 it was 0.581.
The like results for `CN(C)C(=N)NC(=N)N` [Metformin] + COC(=O)c1ccc([C@H]2c3[nH]c4ccccc4c3C[C@H](C(=O)OC)N2C(=O)CCl)cc1 [RSL3] were, in that order, 0.335 and 0.542.
Taken in the same sequence, the figures for `O=C1C(SCCO)=C(SCCO)C(=O)c2ccccc21` + COC(=O)c1ccc([C@H]2c3[nH]c4ccccc4c3C[C@H](C(=O)OC)N2C(=O)CCl)cc1 [RSL3] were 0.388 and 0.925.
Taken in the same sequence, the figures for `CC(=O)Oc1cc(C(F)(F)F)ccc1C(=O)O` [Triflusal] + COC(=O)c1ccc([C@H]2c3[nH]c4ccccc4c3C[C@H](C(=O)OC)N2C(=O)CCl)cc1 [RSL3] were 0.717 and 0.492.
For `CCN(CC)CCCC(C)Nc1c2ccc(Cl)cc2nc2ccc(OC)cc12` (stereo unspecified) [Quinacrine dihydrochloride] + COC(=O)c1ccc([C@H]2c3[nH]c4ccccc4c3C[C@H](C(=O)OC)N2C(=O)CCl)cc1 [RSL3], the results for the relative cell viability in the assay on HCC1937 and in the assay with MDA-MB-231 were 0.301 and 0.283, respectively.
Turning to `O=C(O)CN(CC(=O)O)c1ccccc1OCCOc1ccccc1N(CC(=O)O)CC(=O)O` + COC(=O)c1ccc([C@H]2c3[nH]c4ccccc4c3C[C@H](C(=O)OC)N2C(=O)CCl)cc1 [RSL3], the relative cell viability in the assay on HCC1937 was 0.308; in the assay on MDA-MB-231 it was 0.581.
The like results for `CC(C)=CCC[C@](C)(O)[C@H]1CC[C@]2(C)[C@@H]1[C@H](O)C[C@@H]1[C@@]3(C)CC[C@H](O)C(C)(C)[C@@H]3[C@@H](O)C[C@]12C` [(20S)-Protopanaxatriol] + COC(=O)c1ccc([C@H]2c3[nH]c4ccccc4c3C[C@H](C(=O)OC)N2C(=O)CCl)cc1 [RSL3] were, in that order, 0.762 and 0.672.
The like results for `O=C(Nc1ccncc1)c1cc([N+](=O)[O-])ccc1Cl` + COC(=O)c1ccc([C@H]2c3[nH]c4ccccc4c3C[C@H](C(=O)OC)N2C(=O)CCl)cc1 [RSL3] were, in that order, 0.297 and 0.438.
As to `CCOP(=O)(OCC)C(=Cc1cc(C(C)(C)C)c(O)c(C(C)(C)C)c1)P(=O)(OCC)OCC` + COC(=O)c1ccc([C@H]2c3[nH]c4ccccc4c3C[C@H](C(=O)OC)N2C(=O)CCl)cc1 [RSL3], the relative cell viability was determined as 0.274 with HCC1937 and 0.448 in the assay with MDA-MB-231.
Taken in the same sequence, the figures for `NC(N)=N/N=C/c1cccc(Cl)c1Cl` [Raphin1 acetate] + COC(=O)c1ccc([C@H]2c3[nH]c4ccccc4c3C[C@H](C(=O)OC)N2C(=O)CCl)cc1 [RSL3] were 0.38 and 0.603.
Taken in the same sequence, the figures for `CCN(CC)c1ccc(C=NNC(=O)c2ccncc2)c(O)c1` + COC(=O)c1ccc([C@H]2c3[nH]c4ccccc4c3C[C@H](C(=O)OC)N2C(=O)CCl)cc1 [RSL3] were 0.265 and 0.611.
The like results for `Oc1ccc2c(c1)OCO2` [Sesamol] + COC(=O)c1ccc([C@H]2c3[nH]c4ccccc4c3C[C@H](C(=O)OC)N2C(=O)CCl)cc1 [RSL3] were, in that order, 0.399 and 0.548.
As for `CC(C)(Oc1ccc(CCNC(=O)c2ccc(Cl)cc2)cc1)C(=O)O` [Bezafibrate] + COC(=O)c1ccc([C@H]2c3[nH]c4ccccc4c3C[C@H](C(=O)OC)N2C(=O)CCl)cc1 [RSL3], the values for the relative cell viability in the assay on HCC1937 and in the assay on MDA-MB-231 were 0.594 and 0.518, respectively.
The like results for `O=C(O)Cn1nnc(-c2cc(N3CCC(Oc4cc(F)ccc4Br)CC3)no2)n1` + COC(=O)c1ccc([C@H]2c3[nH]c4ccccc4c3C[C@H](C(=O)OC)N2C(=O)CCl)cc1 [RSL3] were, in that order, 0.428 and 0.632.
The like results for `O=C(CCCCCCCC(=O)NCCO)NCCO` [Adelmidrol] + COC(=O)c1ccc([C@H]2c3[nH]c4ccccc4c3C[C@H](C(=O)OC)N2C(=O)CCl)cc1 [RSL3] were, in that order, 0.659 and 0.651.
Consider `CN(C)CCOC(=O)COc1ccc(Cl)cc1` [Meclofenoxate hydrochloride] + COC(=O)c1ccc([C@H]2c3[nH]c4ccccc4c3C[C@H](C(=O)OC)N2C(=O)CCl)cc1 [RSL3], for which the values for the relative cell viability in the assay with HCC1937 and with MDA-MB-231 were 0.612 and 0.574, respectively.
In the case of `CC1(C)CC[C@]2(C(=O)O[C@@H]3O[C@H](CO)[C@@H](O)[C@H](O)[C@H]3O)CC[C@]3(C)C(=CC[C@@H]4[C@@]5(C)CC[C@H](O[C@@H]6O[C@H](C(=O)O)[C@@H](O)[C@H](O)[C@H]6O)C(C)(C)[C@@H]5CC[C@]43C)[C@@H]2C1` [Chikusetsusaponin IVa] + COC(=O)c1ccc([C@H]2c3[nH]c4ccccc4c3C[C@H](C(=O)OC)N2C(=O)CCl)cc1 [RSL3], the relative cell viability stood at 0.597 with HCC1937 and 0.572 with MDA-MB-231.
`Oc1ccc(/C=C/c2cc(O)cc(O)c2)cc1` [Resveratrol] + COC(=O)c1ccc([C@H]2c3[nH]c4ccccc4c3C[C@H](C(=O)OC)N2C(=O)CCl)cc1 [RSL3]: the figures for the relative cell viability in the assay with HCC1937 and in the assay with MDA-MB-231 were 0.63 and 0.508, respectively.
The like results for `C[C@H]1N=C(N(C)C)N=C(N)N1` [Imeglimin hydrochloride] + COC(=O)c1ccc([C@H]2c3[nH]c4ccccc4c3C[C@H](C(=O)OC)N2C(=O)CCl)cc1 [RSL3] were, in that order, 0.504 and 0.647.
Take `CN(C)C(=O)Nc1cccc(-c2ccc(N(C)C)cc2)c1` [Atglistatin] + COC(=O)c1ccc([C@H]2c3[nH]c4ccccc4c3C[C@H](C(=O)OC)N2C(=O)CCl)cc1 [RSL3]: the relative cell viability was 0.321 in the assay with HCC1937 and 0.562 in the assay with MDA-MB-231.
The like results for `CN1CCN(c2ccc(/C=C(\C#N)c3ccccc3Br)cc2)CC1` [DG172 (dihydrochloride)] + COC(=O)c1ccc([C@H]2c3[nH]c4ccccc4c3C[C@H](C(=O)OC)N2C(=O)CCl)cc1 [RSL3] were, in that order, 0.373 and 0.61.
The like results for `CC(C)(CCCCCC(O)CCCCCC(C)(C)C(=O)O)C(=O)O` + COC(=O)c1ccc([C@H]2c3[nH]c4ccccc4c3C[C@H](C(=O)OC)N2C(=O)CCl)cc1 [RSL3] were, in that order, 0.288 and 0.337.
As for `COc1cc(O)c2c(c1)O[C@H](c1ccc(O)cc1)CC2=O` [Sakuranetin] + COC(=O)c1ccc([C@H]2c3[nH]c4ccccc4c3C[C@H](C(=O)OC)N2C(=O)CCl)cc1 [RSL3], the relative cell viability in the assay with HCC1937 worked out at 0.362; in the assay on MDA-MB-231, 0.645.
The like results for `CCCCCCS(=O)(=O)NC(=O)c1ccc(CSCc2ccc(-c3ccccc3)cc2)cc1` + COC(=O)c1ccc([C@H]2c3[nH]c4ccccc4c3C[C@H](C(=O)OC)N2C(=O)CCl)cc1 [RSL3] were, in that order, 0.403 and 0.676.
The like results for `Nc1ccc(C(=O)O)c(O)c1` [Aminopar] + COC(=O)c1ccc([C@H]2c3[nH]c4ccccc4c3C[C@H](C(=O)OC)N2C(=O)CCl)cc1 [RSL3] were, in that order, 0.822 and 0.662.
Taken in the same sequence, the figures for `N#Cc1c(O)c2c(-c3ccc(-c4ccccc4O)cc3)csc2[nH]c1=O` + COC(=O)c1ccc([C@H]2c3[nH]c4ccccc4c3C[C@H](C(=O)OC)N2C(=O)CCl)cc1 [RSL3] were 0.412 and 0.423.
With `CC(O)(CC(=O)O)CC(=O)O` [Meglutol] + COC(=O)c1ccc([C@H]2c3[nH]c4ccccc4c3C[C@H](C(=O)OC)N2C(=O)CCl)cc1 [RSL3], the values for the relative cell viability in the assay on HCC1937 and in the assay with MDA-MB-231 were 0.443 and 0.613, respectively.
The like results for `O=C(Nc1cnccc1Cl)N1CCN(Cc2ccc3c(c2)OC(F)(F)O3)CC1` + COC(=O)c1ccc([C@H]2c3[nH]c4ccccc4c3C[C@H](C(=O)OC)N2C(=O)CCl)cc1 [RSL3] were, in that order, 0.338 and 0.568.
The like results for `COc1cc(F)c(C(C)C)cc1-c1ccc(C(F)(F)F)cc1CN1C(=O)O[C@H](c2cc(C(F)(F)F)cc(C(F)(F)F)c2)[C@@H]1C` [Anacetrapib] + COC(=O)c1ccc([C@H]2c3[nH]c4ccccc4c3C[C@H](C(=O)OC)N2C(=O)CCl)cc1 [RSL3] were, in that order, 0.622 and 0.497.
Taken in the same sequence, the figures for `CC(C)OC(=O)C(C)(C)Oc1ccc(C(=O)c2ccc(Cl)cc2)cc1` [Fenofibrate] + COC(=O)c1ccc([C@H]2c3[nH]c4ccccc4c3C[C@H](C(=O)OC)N2C(=O)CCl)cc1 [RSL3] were 0.681 and 0.606.
As for `COc1ccc2c(=O)c(-c3ccccc3)coc2c1` [7-Methoxyisoflavone] + COC(=O)c1ccc([C@H]2c3[nH]c4ccccc4c3C[C@H](C(=O)OC)N2C(=O)CCl)cc1 [RSL3], the relative cell viability stood at 0.396 with HCC1937 and 0.419 with MDA-MB-231.
Taken in the same sequence, the figures for `COc1ccc2c(c1)CCC1C2CCC2(C)C(NCCCCCCN3C(=O)C=CC3=O)CCC12` (stereo unspecified) + COC(=O)c1ccc([C@H]2c3[nH]c4ccccc4c3C[C@H](C(=O)OC)N2C(=O)CCl)cc1 [RSL3] were 0.243 and 0.36.
